PubChem BioAssay (NCI)
Compounds without any hit were thinned out: in the full panel of roughly 83,000, 20% have a hit.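 Single-dose data. Exposure time 48 hours. Values below 10 considered active.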 The source made the active and inactive calls.

How the values were obtained:
Assay in all cases: NCI-60 one-dose screen, 48 h (100 = growth as untreated, 0 = no growth, -100 = all killed)
Conditions in all cases: 10 µM unless noted
RPMI-8226 leukemia = system: RPMI-8226 leukemia
OVCAR-8 ovarian = system: OVCAR-8 ovarian
OVCAR-5 ovarian = system: OVCAR-5 ovarian
OVCAR-4 ovarian = system: OVCAR-4 ovarian
SK-OV-3 ovarian = system: SK-OV-3 ovarian
IGROV1 ovarian = system: IGROV1 ovarian
OVCAR-3 ovarian = system: OVCAR-3 ovarian
HS 578T breast = system: HS 578T breast
NCI/ADR-RES ovarian = system: NCI/ADR-RES ovarian
T-47D breast = system: T-47D breast

Measured: growth

S=c1[nH]nc2sc3ccccc3n12
inactive: RPMI-8226 leukemia 105% | OVCAR-8 ovarian 107% | OVCAR-5 ovarian 108% | OVCAR-4 ovarian 103% | SK-OV-3 ovarian 109% | IGROV1 ovarian 96.9% | OVCAR-3 ovarian 119% | HS 578T breast 114% | NCI/ADR-RES ovarian 112% | T-47D breast 101%

Cc1cc(NC(=O)Nc2cc(Cl)ccc2C)no1
inactive: RPMI-8226 leukemia 88.8% | OVCAR-8 ovarian 110% | OVCAR-5 ovarian 104% | OVCAR-4 ovarian 99.6% | SK-OV-3 ovarian 99.7% | IGROV1 ovarian 68.5% | OVCAR-3 ovarian 117% | HS 578T breast 125% | NCI/ADR-RES ovarian 101% | T-47D breast 89.4%

COc1cccc(-c2nnc(N)o2)c1
inactive: RPMI-8226 leukemia 109% | OVCAR-8 ovarian 98.7% | OVCAR-5 ovarian 105% | OVCAR-4 ovarian 97.9% | SK-OV-3 ovarian 115% | IGROV1 ovarian 102% | OVCAR-3 ovarian 90.4% | HS 578T breast 101% | NCI/ADR-RES ovarian 102% | T-47D breast 97.7%

O=C(Nc1ccccc1Cl)c1cnc2ccc(C3CCNCC3)cn12
inactive: RPMI-8226 leukemia 108% | OVCAR-8 ovarian 65.5% | OVCAR-5 ovarian 30.8% | OVCAR-4 ovarian 101% | SK-OV-3 ovarian 40.3% | OVCAR-3 ovarian 62.2% | NCI/ADR-RES ovarian 90.5% | T-47D breast 51.8%
active: IGROV1 ovarian -50.5% | HS 578T breast 9.47%

O=C(Nc1nc(-c2ccc(Cl)cc2)cs1)c1cc(O)c(O)c(O)c1
inactive: RPMI-8226 leukemia 17.1% | OVCAR-8 ovarian 15.5% | OVCAR-5 ovarian 62.6% | OVCAR-4 ovarian 27.8% | SK-OV-3 ovarian 43.4% | IGROV1 ovarian 15.7% | OVCAR-3 ovarian 40.1% | HS 578T breast 61.9% | NCI/ADR-RES ovarian 13.6% | T-47D breast 25.4%

O=C(c1ccccc1)c1ccco1
inactive: RPMI-8226 leukemia 101% | OVCAR-8 ovarian 98.2% | OVCAR-5 ovarian 114% | OVCAR-4 ovarian 99.4% | SK-OV-3 ovarian 104% | IGROV1 ovarian 99.5% | OVCAR-3 ovarian 108% | HS 578T breast 118% | NCI/ADR-RES ovarian 95.7% | T-47D breast 97%

Cc1cc(N2CCOCC2)nc(N2CCOCC2)n1
inactive: RPMI-8226 leukemia 99.2% | OVCAR-8 ovarian 104% | OVCAR-5 ovarian 99.7% | OVCAR-4 ovarian 93.9% | SK-OV-3 ovarian 99.2% | IGROV1 ovarian 76.6% | OVCAR-3 ovarian 107% | HS 578T breast 95.4% | NCI/ADR-RES ovarian 96.3% | T-47D breast 98%

COc1cc(C2C=C(c3ccc(C)cc3)Nc3nc(SC)[nH]c(=O)c32)ccc1Oc1ccnc2cc(Cl)ccc12 (stereo not given)
inactive: RPMI-8226 leukemia 65.6% | OVCAR-8 ovarian 83.4% | OVCAR-5 ovarian 84.3% | OVCAR-4 ovarian 86.3% | SK-OV-3 ovarian 106% | IGROV1 ovarian 90.5% | OVCAR-3 ovarian 81.1% | HS 578T breast 90.8% | NCI/ADR-RES ovarian 72.6% | T-47D breast 82.3%

O=Cc1c[nH]c2ccc(NC(=O)OCc3ccccc3)cc12
inactive: RPMI-8226 leukemia 93% | OVCAR-8 ovarian 103% | OVCAR-5 ovarian 97.5% | OVCAR-4 ovarian 104% | SK-OV-3 ovarian 97.6% | IGROV1 ovarian 32.4% | OVCAR-3 ovarian 123% | HS 578T breast 252% | NCI/ADR-RES ovarian 96.3% | T-47D breast 84.2%

CCCCC1Nc2nc(SC)n(C)c(=O)c2CN(Cc2ccccc2)C1=O (stereo not given)
inactive: RPMI-8226 leukemia 67.5% | OVCAR-8 ovarian 99.9% | OVCAR-5 ovarian 100% | OVCAR-4 ovarian 103% | SK-OV-3 ovarian 93.8% | IGROV1 ovarian 106% | OVCAR-3 ovarian 113% | HS 578T breast 165% | NCI/ADR-RES ovarian 89.7% | T-47D breast 93.2%

N#Cc1cnc2cc(OC[C@H](O)CO)c(NC(=O)CC3CSSC3)cc2c1Nc1ccc(OCc2cccc(F)c2)c(Cl)c1
inactive: NCI/ADR-RES ovarian 87.8%
active: RPMI-8226 leukemia -68.9% | OVCAR-8 ovarian -54.6% | OVCAR-5 ovarian -47.8% | OVCAR-4 ovarian -62.9% | SK-OV-3 ovarian -87.5% | IGROV1 ovarian -41.8% | OVCAR-3 ovarian -89.2% | HS 578T breast -44.7% | T-47D breast -61.1%

O=c1[nH]c(Cl)nc2c1cnn2-c1ccccc1
inactive: RPMI-8226 leukemia 51.7% | OVCAR-8 ovarian 106% | OVCAR-5 ovarian 97.2% | OVCAR-4 ovarian 82.6% | SK-OV-3 ovarian 110% | IGROV1 ovarian 108% | OVCAR-3 ovarian 93.4% | HS 578T breast 93.4% | NCI/ADR-RES ovarian 96.3% | T-47D breast 98.4%

c1coc([C@@H]2C[C@@H]3Cc4ccc5ccccc5c4N2O3)c1
inactive: RPMI-8226 leukemia 97.3% | OVCAR-8 ovarian 99.4% | OVCAR-5 ovarian 90.8% | OVCAR-4 ovarian 92.4% | SK-OV-3 ovarian 103% | IGROV1 ovarian 113% | OVCAR-3 ovarian 114% | HS 578T breast 110% | NCI/ADR-RES ovarian 99.8% | T-47D breast 104%

Clc1ncn[nH]1
inactive: RPMI-8226 leukemia 102% | OVCAR-8 ovarian 92% | OVCAR-5 ovarian 107% | OVCAR-4 ovarian 100% | SK-OV-3 ovarian 96.3% | IGROV1 ovarian 105% | OVCAR-3 ovarian 105% | HS 578T breast 106% | NCI/ADR-RES ovarian 106% | T-47D breast 99.5%

CCCCCCCCCCSc1ncnc2nc[nH]c12
inactive: RPMI-8226 leukemia 51.4% | OVCAR-8 ovarian 67.5% | OVCAR-5 ovarian 101% | OVCAR-4 ovarian 61.3% | SK-OV-3 ovarian 85% | IGROV1 ovarian 75.1% | OVCAR-3 ovarian 71.1% | HS 578T breast 91.4% | NCI/ADR-RES ovarian 54.5% | T-47D breast 47.9%

c1csc([C@@H]2C[C@@H]3Cc4ccc5ccccc5c4N2O3)c1
inactive: RPMI-8226 leukemia 95.5% | OVCAR-8 ovarian 96.9% | OVCAR-5 ovarian 89.9% | OVCAR-4 ovarian 87.7% | SK-OV-3 ovarian 102% | IGROV1 ovarian 105% | OVCAR-3 ovarian 102% | HS 578T breast 101% | NCI/ADR-RES ovarian 97.7% | T-47D breast 98.8%

CC1=CSC2=NCCN12
inactive: RPMI-8226 leukemia 106% | OVCAR-8 ovarian 112% | OVCAR-5 ovarian 107% | OVCAR-4 ovarian 103% | SK-OV-3 ovarian 110% | IGROV1 ovarian 108% | OVCAR-3 ovarian 113% | HS 578T breast 110% | NCI/ADR-RES ovarian 100% | T-47D breast 109%

CN(C)c1ccc2[nH]c3c(C(N)=O)cc(=O)c(=O)c=3oc2c1
inactive: OVCAR-8 ovarian 25.4% | OVCAR-5 ovarian 89% | OVCAR-4 ovarian 49.1% | SK-OV-3 ovarian 82% | IGROV1 ovarian 32.5% | HS 578T breast 20.4% | NCI/ADR-RES ovarian 58.1% | T-47D breast 18.1%
active: RPMI-8226 leukemia 5% | OVCAR-3 ovarian -9.97%

O=C1CC(C(F)(F)F)=NN1C(=O)c1nn(-c2ccc(Cl)cc2)cc1O
inactive: RPMI-8226 leukemia 71.6% | OVCAR-8 ovarian 71.9% | OVCAR-5 ovarian 87.6% | OVCAR-4 ovarian 79% | SK-OV-3 ovarian 75.4% | IGROV1 ovarian 88.7% | OVCAR-3 ovarian 65.7% | HS 578T breast 106% | NCI/ADR-RES ovarian 72.4% | T-47D breast 84.8%

Nc1nc(SCC2(CCl)COC2)c2[nH]cnc2n1
inactive: RPMI-8226 leukemia 96.4% | OVCAR-8 ovarian 95.8% | OVCAR-5 ovarian 100% | OVCAR-4 ovarian 86.8% | SK-OV-3 ovarian 92.9% | IGROV1 ovarian 101% | OVCAR-3 ovarian 109% | HS 578T breast 89.4% | NCI/ADR-RES ovarian 109% | T-47D breast 100%

CC(C)[C@]12O[C@H]1[C@@H]1O[C@]13[C@]1(O[C@H]1C[C@H]1C4=C(CC[C@@]13C)C(=O)OC4)[C@@H]2OC(=O)CN(C)C
inactive: RPMI-8226 leukemia 14.7% | OVCAR-8 ovarian 14.9% | OVCAR-5 ovarian 26.7% | OVCAR-4 ovarian 21.1% | SK-OV-3 ovarian 52.1% | T-47D breast 27.2%
active: IGROV1 ovarian -17.1% | OVCAR-3 ovarian -1.74% | HS 578T breast -0.647% | NCI/ADR-RES ovarian -5.71%

O=C(C(=O)N1CCCCC1)c1ccc(OC2OC(CO)C(O)C(O)C2O)cc1 (stereo not given)
inactive: RPMI-8226 leukemia 103% | OVCAR-8 ovarian 95.9% | OVCAR-5 ovarian 113% | OVCAR-4 ovarian 108% | SK-OV-3 ovarian 105% | IGROV1 ovarian 86.7% | OVCAR-3 ovarian 107% | HS 578T breast 110% | NCI/ADR-RES ovarian 103% | T-47D breast 99.6%

COc1ccc(C2CC(c3ccc(OC)c(OC)c3)=NN2C(=O)c2cc(OC)c(OC)c(OC)c2)cc1 (stereo not given)
inactive: RPMI-8226 leukemia 50.2% | OVCAR-8 ovarian 34.2% | OVCAR-5 ovarian 66.5% | OVCAR-4 ovarian 58.8% | SK-OV-3 ovarian 30.3% | IGROV1 ovarian 31.5% | NCI/ADR-RES ovarian 13% | T-47D breast 36.4%
active: OVCAR-3 ovarian -45.1% | HS 578T breast -14%

CN(CC(=O)Nc1nc2ccccc2[nH]1)S(=O)(=O)c1ccc(Cl)cc1
active: IGROV1 ovarian -28.9%
inactive: RPMI-8226 leukemia 57.5% | OVCAR-8 ovarian 95.2% | OVCAR-5 ovarian 96.4% | OVCAR-4 ovarian 93.6% | SK-OV-3 ovarian 96.5% | OVCAR-3 ovarian 91% | HS 578T breast 87.2% | NCI/ADR-RES ovarian 88.3% | T-47D breast 77%

CN(C)c1ccc(/C=C(\C#N)c2nc3ccccc3c(=O)[nH]2)cc1
active: IGROV1 ovarian -10.8%
inactive: RPMI-8226 leukemia 140% | OVCAR-8 ovarian 97.1% | OVCAR-5 ovarian 86.8% | OVCAR-4 ovarian 29.9% | SK-OV-3 ovarian 114% | OVCAR-3 ovarian 114% | HS 578T breast 71.4% | NCI/ADR-RES ovarian 76.9% | T-47D breast 92.1%

CC/C(=C\c1ccc(N(C)C)cc1)c1nc2ccccc2c(=O)[nH]1
inactive: RPMI-8226 leukemia 79.4% | OVCAR-8 ovarian 106% | OVCAR-5 ovarian 92.9% | OVCAR-4 ovarian 95.8% | SK-OV-3 ovarian 109% | IGROV1 ovarian 66.4% | OVCAR-3 ovarian 116% | HS 578T breast 328% | NCI/ADR-RES ovarian 98.3% | T-47D breast 79.2%
